Test results from publication PMC6792352, “Limited Chemical Structural Diversity Found to Modulate Thyroid Hormone Receptor in the Tox21 Chemical Library” (Environmental Health Perspectives, 2019).

What follows are molecules tested on thyroid hormone receptor (endogenous TRα and TRβ). Conditions: read-out: Average AC50 (uM) GH3-TRE-Antag; 24 h; antagonist.
Design: species or system GH3-TRE-Luc (rat pituitary); GH3-TRE-Luc luciferase reporter, antagonist mode against 1 nM T3, loss of signal, qHTS

Row | SMILES | AC50 [µM]
1 | CCCCCCCCC(=O)NCc1ccc(O)c(OC)c1 [Nonivamide] | > 50
2 | C[C@]12CC[C@H]3[C@@H](CCC4=CC(=O)CC[C@@H]43)[C@@H]1CC[C@@H]2OC(=O)CCc1ccccc1 [Nandrolone phenpropionate] | 19.5
3 | CN1C(=O)CN=C(c2ccccc2)c2cc(Cl)ccc21 [Diazepam] | 49.5
4 | Cc1nnc2n1-c1ccc(Cl)cc1C(c1ccccc1)=NC2 [Alprazolam] | 41.3
5 | O=C1Nc2ccc(Cl)cc2C(c2ccccc2Cl)=NC1O (stereo not drawn) [Lorazepam] | > 50
6 | CN(C)CCc1c[nH]c2cccc(O)c12 [Psilocin] | 91
7 | Cc1ccc(OP(=O)(Oc2ccc(C)cc2C)Oc2ccc(C)cc2C)c(C)c1 [TXP] | 70.6
8 | Cc1cc2c3c(c1)C(c1ccccc1)=N[C@@H](NC(=O)c1ccncc1)C(=O)N3CC2 [CI-1018] | 27.4
9 | O=C1CN=C(c2ccccc2)c2cc(Cl)ccc2N1 [Desmethyldiazepam] | 22.9
